Inconclusive results are not listed. Calls of active or inactive are those of the source. Rule for the calls: active = hit-call score of the fitted dose curve at least 0.9, where 1 is the maximum; inconclusive = response in the unintended direction; inactive = score below 0.9.
Assay: ATG_M_32_TRANS: Attagene TRANS-FACTORIAL HepG2 Assay for M32 Transcription Factor (Internal Marker) (AID 2282984)
Conditions: HepG2 Attagene TRANS M32 internal marker reporter
Procedure: ATG_TRANS is a cell-based, multiplexed-readout assay that uses HepG2, a human liver cell line, with measurements taken at 24 hours after chemical dosing in a 24-well plate.ATG_M_32_TRANS is one of 30 assay component(s) measured or calculated from the ATG_TRANS assay. It is designed to make measurements of mRNA induction, a form of inducible reporter, as detected with fluorescence intensity signals by Reverse transcription polymerase chain reaction (RT-PCR) and Capillary electrophoresis technology.Data from the assay component ATG_M_32_TRANS was analyzed into 1 assay endpoint. This assay endpoint, ATG_M_32_TRANS, was analyzed in the positive analysis fitting direction relative to DMSO as the negative control and baseline of activity. Using a type of inducible reporter, measures of mRNA for gain-of-signal activity can be used to understand the background control at the transcription factor-level as they relate to the gene . Furthermore, this assay endpoint can be referred to as a secondary readout, because this assay has produced multiple assay endpoints where this one serves a background control function. To generalize the intended target to other relatable targets, this assay endpoint is annotated to the background measurement intended target family, where the subfamily is internal marker.
Human liver HepG2 cells are transiently transfected with multiple reporter transcription units (MRTUs) in 6-well plates using FuGene 6 reagent (Roche; 3 ml FuGene/1 mg DNA). The MRTU constructs are regulated by a cis-regulating element (promoter). […] A major difference between the CIS and TRANS system is that in CIS activities of endogenous TFs are measured, whereas the TRANS assay evaluates changes in activities of exogenous, chimeric NR-Gal4 proteins. […] At the end of 24 hour incubation, total RNA was isolated using TriZol reagent (Invitrogen). The isolated RNA is then reverse-transcribed using oligo(dT) primer and Mo-MLV reverse transcriptase (Invitrogen) with DNAse I (Ambion) treatment for 30 min. The one-tenth of the produced cDNA was amplified by PCR using Taq DNA polymerase (Invitrogen) and two reporter sequence-specific primers. The PCR products were fluorescently labeled by primer extension with 6-arboxyfluorescein (6-FAM) 5'-labeled reporter sequence-specific primer (2 min at 95 C, 20 s at 68 C and 10 min at 72 C) and these products were digested with 5U of HpaI (New England Biolabs) for 2h at 37 C. The fragments were purified using Qiaquick PCR columns (Qiagen), analyzed on an ABI 3130xL genetic analyzer (Applied Biosystems) with peak positions identified by using a set of X-rhodamine (ROX)-labeled MapMarker1000 molecular weight standards (BioVentures). The raw capillary electrophoresis data was processed using Attagraph software (Attagene).

outcome, inactive:
COC(C)(C)CCCC(C)CC=O (stereo not given)
CCOc1ccc(NC(=O)CC(C)=O)cc1
CN(C)CCOC(C)(c1ccccc1)c1ccccn1 (stereo not given)
CC(=O)OCCCc1ccccc1
CCOc1ccc(N=Nc2ccc(C=Cc3ccc(N=Nc4ccc(OCC)cc4)cc3S(=O)(=O)O)c(S(=O)(=O)O)c2)cc1
CCCCCc1ccco1
[Cl][Au]([Cl])[Cl]
CCOc1ccccc1O
O=C(Nc1ccc2c(O)c(N=Nc3ccc(N=Nc4ccc(S(=O)(=O)O)cc4)cc3)c(S(=O)(=O)O)cc2c1)c1ccccc1
O=C1c2ccccc2C(=O)c2c(O)ccc(O)c21
CCCN(CCC)S(=O)(=O)c1ccc(C(=O)O)cc1
Cc1ccc(OC(=O)c2ccccc2O)cc1
O=CCc1ccccc1
CS(=O)(=O)c1ccc(C2=C(c3ccccc3)C(=O)OC2)cc1
CC=CC=CCOC(=O)C(C)C
CCCCCCCCCCCC(=O)OCC(O)CO (stereo not given)
CC1=CC[C@@]23C[C@@H]1C(C)(C)[C@@H]2CC[C@H]3C
CC1(C)CCC[C@]2(C)[C@H]3CCO[C@]3(C)CC[C@@H]12
CCCCCCC(O)CCCCCCCCCCC(=O)O (stereo not given)
CN(C)C(=S)SC(=S)N(C)C
COCCc1ccc(OCC(O)CNC(C)C)cc1 (stereo not given)
CC(C)CCOC(=O)c1ccccc1
Cc1c(C2(c3cc(Br)c(O)c(Br)c3C)OS(=O)(=O)c3ccccc32)cc(Br)c(O)c1Br
CC(C)=CCCC(C)CCOC=O (stereo not given)
C=CC(C)C#N (stereo not given)
C=C(C#N)C(=O)OCC
COC(C)(C)CC(C)=O
COc1cc(CCC(C)=O)ccc1O
CCCCCCC(CO)CCCC (stereo not given)
CN(C)c1cccc(O)c1
COC(=O)Nc1ccc(Cl)c(Cl)c1
c1ccc(Oc2ccccc2)cc1
C=C(C)[C@H]1CC=C(C)C(=O)C1
CS(=O)(=O)c1ccc(Cl)cc1
c1ccc2[nH]cnc2c1
C=CC(=O)OCCCC
CCCCCCCCCC(C)C=O (stereo not given)
IC(I)I
OCCOCCN1CCN(C2=Nc3ccccc3Sc3ccccc32)CC1
O=C1OC(=O)c2c(Cl)c(Cl)c(Cl)c(Cl)c21
